PubChem BioAssay
Calls of active or inactive are those of the source.

How the values were obtained:
[1] = system: Plasmodium falciparum Sir2 (PF13_0152, Sir2A); assay: pfSir2 binders on small-molecule microarrays, primary screen, biochemical, small-molecule microarray, 635 nm fluorescence (AID 1098); settings: small-molecule microarray binding, fluorescence 635 nm; higher = more signal;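 also: score merges spot fluorescence intensity with its signal-to-noise ratio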
[2] = small-molecule microarray binders of probe aDKK1, primary screen, biochemical, biotinylated probe, 635/667 nm fluorescence (AID 1099); settings: higher = more signal;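 also: score merges 667nm spot fluorescence with signal to noise across triplicate slides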
[3] = small-molecule microarray binders of probe aCHRDL2, primary screen, biochemical, biotinylated probe, 635/667 nm fluorescence (AID 1100); settings: higher = more signal
[4] = splicing luciferase reporter signal modulators, primary screen, spliceosome inhibition project, cell-based, HEK293, splice +/- reporter (AID 1101); settings: luminescence, 24 h, higher = more signal, called active from +8 up or from −8 down;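 also: HEK293 cells carrying a splicing-competent luciferase reporter gene; test concentration not given here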
[5] = biological target: Fibroblast growth factor 10 (Homo sapiens) (UniProt O15520); assay: FGF10 binders on small-molecule microarrays, primary screen, biochemical, small-molecule microarray, 635 nm fluorescence (AID 1102); settings: FGF10 binding, fluorescence 635 nm, higher = more signal
Fibroblast growth factor 10 (Homo sapiens), sequence (O15520 whole entry, looked up): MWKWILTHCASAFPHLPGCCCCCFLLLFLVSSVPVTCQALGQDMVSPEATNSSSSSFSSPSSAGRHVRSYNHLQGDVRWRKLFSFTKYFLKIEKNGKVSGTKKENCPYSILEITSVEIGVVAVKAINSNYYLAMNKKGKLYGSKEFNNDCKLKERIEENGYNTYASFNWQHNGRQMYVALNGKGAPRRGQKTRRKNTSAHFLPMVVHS

[6] = system: glycogen synthase kinase-3 (GSK3A per assay name; protocol says GSK3B); assay: GSK3 binders on small-molecule microarrays, primary screen, biochemical, small-molecule microarray, 635 nm fluorescence, GSK3A (AID 1103); settings: small-molecule microarray binding, fluorescence 635 nm; higher = more signal; also: the record names both GSK3A and GSK3B
[7] = biological target: Epidermal growth factor receptor (Homo sapiens) (UniProt P00533); assay: EGFR binders on small-molecule microarrays, primary screen, biochemical, small-molecule microarray, 635 nm fluorescence (AID 1104); settings: EGFR binding, higher = more signal;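 also: score merges 667 nm emission intensity with spot signal to noise over triplicate slides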
Epidermal growth factor receptor (Homo sapiens), sequence (P00533 whole entry, looked up): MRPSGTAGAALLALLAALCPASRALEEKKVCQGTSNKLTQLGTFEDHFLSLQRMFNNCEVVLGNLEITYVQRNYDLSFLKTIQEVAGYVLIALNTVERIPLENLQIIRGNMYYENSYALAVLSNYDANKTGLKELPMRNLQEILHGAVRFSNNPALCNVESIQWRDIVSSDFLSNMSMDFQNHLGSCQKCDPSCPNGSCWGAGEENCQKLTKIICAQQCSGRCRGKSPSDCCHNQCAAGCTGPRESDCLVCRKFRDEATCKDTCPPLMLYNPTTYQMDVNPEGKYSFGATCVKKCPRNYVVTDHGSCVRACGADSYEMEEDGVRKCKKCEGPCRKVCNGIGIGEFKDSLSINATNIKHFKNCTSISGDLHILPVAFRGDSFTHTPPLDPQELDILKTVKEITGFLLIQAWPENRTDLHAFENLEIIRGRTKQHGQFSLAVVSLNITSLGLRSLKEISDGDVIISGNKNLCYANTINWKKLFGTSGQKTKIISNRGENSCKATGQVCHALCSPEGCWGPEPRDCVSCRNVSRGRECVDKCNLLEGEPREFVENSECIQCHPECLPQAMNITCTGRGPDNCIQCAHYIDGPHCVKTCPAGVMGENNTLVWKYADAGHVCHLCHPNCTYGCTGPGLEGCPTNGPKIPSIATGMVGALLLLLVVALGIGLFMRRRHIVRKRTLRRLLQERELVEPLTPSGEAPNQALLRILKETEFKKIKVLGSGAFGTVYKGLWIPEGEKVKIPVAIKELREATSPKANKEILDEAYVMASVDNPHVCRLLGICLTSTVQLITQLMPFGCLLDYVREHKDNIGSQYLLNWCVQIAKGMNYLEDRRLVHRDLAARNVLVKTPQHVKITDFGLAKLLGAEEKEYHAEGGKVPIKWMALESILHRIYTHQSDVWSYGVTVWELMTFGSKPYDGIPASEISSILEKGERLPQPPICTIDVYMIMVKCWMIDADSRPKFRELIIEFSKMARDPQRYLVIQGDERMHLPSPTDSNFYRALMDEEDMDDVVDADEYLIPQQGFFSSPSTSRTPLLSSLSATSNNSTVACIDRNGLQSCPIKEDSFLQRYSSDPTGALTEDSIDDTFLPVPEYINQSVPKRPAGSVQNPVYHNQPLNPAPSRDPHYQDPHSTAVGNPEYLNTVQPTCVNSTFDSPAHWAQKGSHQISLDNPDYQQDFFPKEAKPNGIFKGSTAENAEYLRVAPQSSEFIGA

[8] = biological target: Follistatin-related protein 3 (Homo sapiens) (UniProt O95633); assay: FSTL3 binders on small-molecule microarrays, primary screen, biochemical, small-molecule microarray, 635 nm fluorescence (AID 1105); settings: FSTL3 binding, higher = more signal;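 also: score merges emission near 667 nm and signal to noise per printed spot across three slides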
Follistatin-related protein 3 (Homo sapiens), sequence (O95633 whole entry, looked up): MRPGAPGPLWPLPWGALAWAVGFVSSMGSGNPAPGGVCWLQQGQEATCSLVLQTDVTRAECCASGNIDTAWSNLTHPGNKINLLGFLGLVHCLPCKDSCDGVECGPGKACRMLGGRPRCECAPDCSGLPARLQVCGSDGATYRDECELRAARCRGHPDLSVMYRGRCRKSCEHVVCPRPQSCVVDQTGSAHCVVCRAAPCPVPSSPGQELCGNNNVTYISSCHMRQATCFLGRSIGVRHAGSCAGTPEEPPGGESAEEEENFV

[9] = biological target: Dickkopf-related protein 1 (Homo sapiens) (UniProt O94907); assay: DKK1 binders on small-molecule microarrays, primary screen, biochemical, small-molecule microarray, 635 nm fluorescence scan (AID 1106); settings: DKK1 binding, higher = more signal;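 also: score merges emission near 667 nm with signal to noise over three replicate slides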
Dickkopf-related protein 1 (Homo sapiens), sequence (O94907 whole entry, looked up): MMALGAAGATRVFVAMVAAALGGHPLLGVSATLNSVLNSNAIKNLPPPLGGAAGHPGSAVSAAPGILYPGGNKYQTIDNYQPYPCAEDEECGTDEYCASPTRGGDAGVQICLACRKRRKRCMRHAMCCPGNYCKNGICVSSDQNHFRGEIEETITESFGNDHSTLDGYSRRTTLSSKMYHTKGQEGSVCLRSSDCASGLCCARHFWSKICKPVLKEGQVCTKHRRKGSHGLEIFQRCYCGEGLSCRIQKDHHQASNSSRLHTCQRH

[10] = system: Inhibin beta A chain (activin A); assay: INHBA (activin A) binders on microarrays, primary screen, biochemical, small-molecule microarray, 635 nm fluorescence scan (AID 1107); settings: small-molecule microarray binding, higher = more signal;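 also: mouse activin A protein probed at 4.33 µg/mL on printed slides; score merges bound-protein fluorescence near 667 nm with spot signal-to-noise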
[11] = system: Human papillomavirus type 1a protein E7 (residues 44-93); assay: HPV1a E7 fragment binders on microarrays, primary screen, biochemical, small-molecule microarray, residues 44-93, 635 nm fluorescence (AID 1108); settings: small-molecule microarray binding, fluorescence 635 nm; higher = more signal;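 also: E7 fragment applied at 1 µg/mL in TBST for 1 h at 4 C; score combines spot fluorescence with its signal to noise ratio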
[12] = modulators of HCV replicon luciferase signal, primary screen, HCV replication inhibitor project, Huh7 cells, luciferase reporter (AID 1109); settings: 48 h, higher = more signal;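 also: huh7 hepatoma cells harbouring a luciferase neomycin HCV replicon reporter; luciferase luminescence as measure of HCV replicon replication; test concentration not given here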
[13] = biological target: Left-right determination factor 2 (Homo sapiens) (UniProt O00292); assay: LEFTY2 binders on small-molecule microarrays, primary screen, biochemical, small-molecule microarray, 635 nm fluorescence scan (AID 1110); settings: LEFTY2 binding, higher = more signal
Left-right determination factor 2 (Homo sapiens), sequence (O00292 whole entry, looked up): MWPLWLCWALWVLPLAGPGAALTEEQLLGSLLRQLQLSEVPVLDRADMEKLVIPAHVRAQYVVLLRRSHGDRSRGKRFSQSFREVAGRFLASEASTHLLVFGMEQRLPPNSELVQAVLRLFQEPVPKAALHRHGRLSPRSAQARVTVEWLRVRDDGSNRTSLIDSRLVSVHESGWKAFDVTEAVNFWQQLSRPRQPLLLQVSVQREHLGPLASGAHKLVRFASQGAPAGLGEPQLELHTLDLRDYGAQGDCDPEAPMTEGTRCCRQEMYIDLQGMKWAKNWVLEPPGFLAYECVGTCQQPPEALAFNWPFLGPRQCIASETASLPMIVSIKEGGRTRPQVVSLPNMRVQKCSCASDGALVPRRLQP

[14] = biological target: Calmodulin-1 (Homo sapiens) (UniProt P0DP23); assay: CALM1 binders on microarrays, EGTA buffer, profiling panel, biochemical, small-molecule microarray, Cy5-labelled CALM1 (AID 1111); settings: Cy5-CALM1 binding fluorescence, higher = more signal;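 also: labelled calmodulin applied in Tris saline Tween buffer holding calcium plus EGTA and DTT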
[15] = biological target: Calmodulin-1 (Homo sapiens) (UniProt P0DP23); assay: calcium-bound CALM1 binders on microarrays, profiling panel, artefact control for SMM control-protein annotation, biochemical, small-molecule microarray, Cy5-labelled CALM1, plus calcium (AID 1112); settings: Cy5-CALM1 binding fluorescence, higher = more signal;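 also: score merges spot fluorescence with signal to noise from triplicate slides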
[16] = small-molecule microarray binders of probe aWnt5a, primary screen, biochemical, biotinylated probe, 635/667 nm fluorescence (AID 1113); settings: higher = more signal;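 also: score merges 667 nm fluorescence intensity with signal-to-noise per printed feature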
[17] = small-molecule microarray binders of probe aShh, primary screen, biochemical, biotinylated probe, 635/667 nm fluorescence (AID 1114); settings: higher = more signal;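 also: probe is biotin-labelled aShh protein from a stem cell growth factor screen; measures binding of labelled protein to compounds printed on the slide; score merges feature fluorescence at 667 nm with signal-to-noise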
[18] = small-molecule microarray binders of probe aNog, primary screen, biochemical, biotinylated probe, 635/667 nm fluorescence (AID 1115); settings: higher = more signal;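 also: probe is biotinylated aNog protein used at 0.15 µg/mL for 1 h at 4 C; z-score combines 667 nm fluorescence of each spot with its signal to noise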
[19] = biological target: Torsin-1A-interacting protein 1 (Homo sapiens) (UniProt Q5JTV8); assay: LAP1 binders from COS7 cell lysate, primary screen, small-molecule microarray, 635/667 nm fluorescence (AID 1116); settings: COS7-hLAP1 lysate binding, 635 nm fluorescence, higher = more signal
Torsin-1A-interacting protein 1 (Homo sapiens), sequence (Q5JTV8 whole entry, looked up): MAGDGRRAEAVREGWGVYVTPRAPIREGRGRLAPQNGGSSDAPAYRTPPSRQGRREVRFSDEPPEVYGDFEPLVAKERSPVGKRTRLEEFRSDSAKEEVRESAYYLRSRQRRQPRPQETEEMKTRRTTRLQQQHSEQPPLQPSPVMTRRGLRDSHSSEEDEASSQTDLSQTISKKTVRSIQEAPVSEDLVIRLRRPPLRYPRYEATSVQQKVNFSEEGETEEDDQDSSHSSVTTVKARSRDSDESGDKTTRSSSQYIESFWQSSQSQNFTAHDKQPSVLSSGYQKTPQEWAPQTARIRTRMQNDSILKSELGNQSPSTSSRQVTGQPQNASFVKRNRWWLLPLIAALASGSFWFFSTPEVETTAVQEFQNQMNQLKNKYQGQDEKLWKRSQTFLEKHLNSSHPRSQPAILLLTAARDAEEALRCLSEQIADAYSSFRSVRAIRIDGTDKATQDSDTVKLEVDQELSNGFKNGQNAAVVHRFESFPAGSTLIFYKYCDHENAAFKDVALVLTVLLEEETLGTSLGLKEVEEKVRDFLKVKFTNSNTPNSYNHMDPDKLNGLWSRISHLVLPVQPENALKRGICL

[20] = biological target: Alpha-bungarotoxin (Bungarus multicinctus) (UniProt P60615); assay: alpha-bungarotoxin binders on microarray, profiling panel, artefact control for SMM control protein annotation, biochemical, small-molecule microarray, Alexa647 label, 635/667 nm fluorescence (AID 1117); settings: alpha-BTX-A647 binding fluorescence, higher = more signal
Alpha-bungarotoxin (Bungarus multicinctus), sequence (P60615 whole entry, looked up): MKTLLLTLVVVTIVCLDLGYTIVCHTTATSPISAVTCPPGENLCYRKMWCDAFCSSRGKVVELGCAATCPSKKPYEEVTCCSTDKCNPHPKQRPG

| Structure (SMILES) | composite z-score [1] | composite z-score [2] | composite z-score [3] | z-score [4] | composite z-score [5] | composite z-score [6] | composite z-score [7] | composite z-score [8] | composite z-score [9] | composite z-score [10] | composite z-score [11] | z-score [12] | composite z-score [13] | composite z-score [14] | composite z-score [15] | composite z-score [16] | composite z-score [17] | composite z-score [18] | composite z-score [19] | composite z-score [20] |
| --- | --- | --- | --- | --- | --- | --- | --- | --- | --- | --- | --- | --- | --- | --- | --- | --- | --- | --- | --- | --- |
| CCOC(=O)[C@H]1C/C=C/C[C@H](C(=O)OCC)C(=O)O[C@H]2[C@@H](OC)O[C@H](CO)[C@@H](OC(=O)Nc3ccc4c(c3)OCO4)[C@@H]2OC1=O | 0.353 | 0.0005 | 0.0193 | -1.14 (inactive) | 0.79 | 0.677 | -0.407 | 0.294 | -0.009 | 0.456 | 0.433 | -3.52 | -0.261 | 0.346 | 0.152 | 0.0608 | 0.28 | 0.122 | 0.591 | 0.167 |
| COc1ccc([Si](C)(C)[C@H]2[C@H](CC(=O)N(CCO)Cc3ccccc3)O[C@@]3(C(=O)N(Cc4cccc(N5CCC5=O)c4)c4ccccc43)[C@@H]2C)cc1 | 1.32 | 0.122 | 0.0014 | -2.18 (inactive) | 0.697 | 0.599 | 0.4 | 0.893 | 0.696 | 0.928 | 0.784 | -3.85 | 0.829 | 0.64 | -0.173 | -0.1 | -0.0793 | -0.0311 | 0.059 | 1.03 |
| CC(C)N1C(=O)C[C@@](C(=O)NCc2ccccc2)(c2ccc([N+](=O)[O-])cc2)[C@H]1c1ccc(CO)cc1 | 0.142 | -0.0752 | 0.934 | 0.0798 (inactive) | 0.484 | 0.321 | -0.786 | -0.17 | -0.0781 | 0.0614 | 1.37 | -0.0323 | -0.57 | -0.47 | -0.602 | -0.0894 | -0.13 | -0.498 | 1.99 | -0.148 |
| CN1CCC(CCCO)=CC1c1ccc(CN2CCCC2)cc1 (stereo not given) | 0.988 | 0.331 | 0.756 | 0.873 (inactive) | 1.3 | 1.3 | 1.64 | 1.48 | 1.74 | 1.86 | 1.25 | -1.94 | 1.3 | -0.561 | -0.938 | 0.0215 | 0.441 | 0.215 | 1.49 | 1.34 |
| COc1ccc(C#Cc2ccc3c(c2)[C@]2(C(=O)N3)[C@H](c3ccc(O)cc3)N3[C@H](c4ccccc4)[C@H](c4ccccc4)OC(=O)[C@H]3[C@@H]2C(=O)NC[C@H](O)c2ccccc2)cc1 | 1.14 | 0.155 | 0.397 | -1.02 (inactive) | 0.94 | 0.755 | 0.206 | 0.801 | 0.233 | 0.282 | 1.33 | -1.63 | 0.0197 | 0.199 | 0.689 | 0.164 | -0.138 | 0.305 | 0.818 | 1.26 |
| N[C@@H](Cc1ccccc1)Cn1cc(-c2ccccc2)nn1 | -0.334 | 0.552 | 0.932 | -1.38 (inactive) | -0.232 | -0.595 | 0.0157 | 0.0589 | -0.328 | 0.458 | 0.18 | -0.65 | -0.339 | -0.197 | -0.574 | -0.027 | -0.206 | -0.329 | 0.119 | 0.588 |
| Cc1ccc(S[C@]2(C(=O)NCc3ccccc3)CC(=O)N(Cc3ccccc3)[C@@H]2c2ccc(CO)cc2)cc1 | 0.979 | 0.114 | 0.694 | 0.643 (inactive) | -0.173 | -0.789 | -1.22 | -1.01 | -0.799 | -0.317 | 1.42 | -2.1 | -0.934 | -0.344 | -0.195 | -0.0395 | -0.0977 | -0.364 | 1.2 | -0.593 |
| Cc1ccccc1C(O)C1C=CC2C(=O)N(C)C(=O)C2N1N1CCCCC1 (stereo not given) | 1.29 | 0.837 | 0.906 | 1.28 (inactive) | 0.975 | 1.04 | 0.628 | 0.621 | 0.215 | 1.28 | 1.05 | -0.18 | 0.163 | 0.8 | 0.413 | 0.0403 | 0.254 | 1.72 | 1.65 | 1.04 |
| O=C1O[C@H](c2ccccc2)[C@H](c2ccccc2)N2[C@H]1[C@@H](C(=O)NC[C@H](O)c1ccccc1)[C@]1(C(=O)Nc3ccc(C#CCCO)cc31)[C@H]2c1ccc(O)cc1 | -0.229 | -0.145 | 0.0258 | -0.551 (inactive) | -0.716 | -1.28 | -0.286 | -1.17 | -0.523 | 0.644 | -0.453 | -1.07 | -0.47 | -0.6 | -0.158 | -0.202 | 0.0469 | -0.0725 | 0.0234 | -1.61 |
| COCCOC(=O)N1C(=O)[C@@]2(c3cc(C#CCNC(N)=O)ccc31)[C@H](c1ccccc1OCCO)N1[C@H](c3ccccc3)[C@H](c3ccccc3)OC(=O)[C@H]1[C@@H]2C(N)=O | 0.806 | 0.117 | 0.106 | -0.265 (inactive) | 0.848 | 0.786 | 0.528 | 1.26 | 0.439 | 0.719 | 1.18 | -0.733 | 0.54 | 0.451 | 0.664 | 0.0253 | -0.229 | -0.314 | -0.0837 | 1.18 |
| O=C1N(CCS(=O)(=O)c2ccccc2)Cc2ccccc2C[C@]12N=C(c1ccc(OCCCO)cc1)O[C@@H]2c1ccccc1 | 1.24 | 0.467 | 0.655 | -1.46 (inactive) | 1.4 | 1.3 | 0.477 | 1.18 | 0.784 | 1.4 | -0.183 | -2.19 | 0.947 | 2.54 | 0.422 | 0.122 | 0.21 | 1.21 | 1.88 | 1.59 |
